We go through 14 compounds from PubChem BioAssay (NCI).

The structures appear in SMILES notation. About 83,000 compounds went through this panel and 20% of them were active in at least one assay; those are over-represented in the sample as a whole.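 Single-concentration screen, 48 h exposure, 96-well plates. Endpoint: percent growth. Below 10 = active.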 Unmarked numbers belong to inactive results. Active and inactive are the calls of the source.

Holding throughout (assay): NCI-60 one-dose screen, 48 h (100 = growth as untreated, 0 = no growth, -100 = all killed)
Holding throughout (conditions): 10 µM unless noted

The test system of experiment [1] is RPMI-8226 leukemia.
The subject of experiment [2] is OVCAR-8 ovarian.
Experiment [3] has as its system OVCAR-5 ovarian.
Experiment [4] deals with OVCAR-4 ovarian.
Experiment [5] deals with SK-OV-3 ovarian.
Experiment [6] relates to IGROV1 ovarian.
Experiment [7] relates to OVCAR-3 ovarian.
Experiment [8] concerns HS 578T breast.
Experiment [9] has as its system NCI/ADR-RES ovarian.
In experiment [10] the test system is T-47D breast.

As to `CC1(C)CC2(C)OC2C2(C1)N=NC(=Nc1ccccc1)O2` (stereo not given), the growth in [1] was 4.43% (active); in experiment [2] it was 77.8%; in experiment [3], 94.3%; in [4], 60.9%; in [5], 117%; in experiment [6], 89.6%. Further, the growth in experiment [7] was 10.3%; in experiment [8] it was 103%; in experiment [9], 92.7%; in experiment [10], 63.9%.

Take `CCOC(=O)C1=C(C)c2ccc(OC)c(OC)c2C1`: the growth in [1] was 85.3%; in [2], 95.7%; in experiment [3], 102%; in experiment [4], 84.7%; in experiment [5], 103%; in experiment [6], 104%. Also, the growth in experiment [7] was 117%; in experiment [8], 120%; in experiment [9] it was 101%; in experiment [10], 78%.

On to `COc1cc(C2C3=C(COC3=O)N(CCO)c3cc4c(cc32)CCC4)cc(OC)c1O` (stereo not given), for which the growth is 32.2% in experiment [1]; 22.6% in experiment [2]; 56.6% in [3]; 38.2% in experiment [4]; 37.7% in experiment [5]; 17.5% in experiment [6]. Moreover, the growth in experiment [7] is -35.5% (active); in experiment [8] it was 32%; in experiment [9] it was 52.8%; in experiment [10], 46.4%.

With `COc1cc(CNC(=O)c2ccsc2Nc2ccnc(C(F)(F)F)c2)ccc1O`, the growth is 91% in [1]; 102% in experiment [2]; 107% in experiment [3]; 105% in experiment [4]; 97.3% in experiment [5]; 105% in [6]. In addition, the growth was 105% in experiment [7], 104% in [8], 95.4% in [9] and 98.7% in [10].

Regarding `CCN1C(=O)N(CC)C2Nn3c(s/c(=C4\C(=O)N(C(C)C)c5ccccc54)c3=O)=NC21` (stereo not given), the growth in [1] is 23.3%; in experiment [2] it was 39.9%; in experiment [3], 64%; in experiment [4] it was 35.2%; in [5] it was 35.5%; in experiment [6], 49.5%. In addition, the growth was 19.4% in experiment [7], 60.1% in experiment [8], 7.07% (active) in experiment [9] and 27.9% in experiment [10].

Regarding `COc1ccccc1N1C(=N)S/C(=C\c2ccc(OCc3ccccc3F)cc2)C1=O`, the growth in experiment [1] was 70.1%; in experiment [2], 55.3%; in experiment [3], 101%; in [4] it was 87%; in experiment [5], 102%; in [6], 73.5%. The growth in experiment [7] is 86.7%; in experiment [8], 86.7%; in experiment [9], 71.3%; in [10], 66.8%.

`O=C(Nc1ccc(Cl)cc1F)c1cc(Br)ccc1O`: the growth in experiment [1] was -13.5% (active); in experiment [2], 9.53% (active); in [3], 22%; in [4] it was 14.4%; in experiment [5] it was -0.537% (active); in experiment [6], 19.5%. The growth was 9.61% (active) in [7], 1.54% (active) in experiment [8], 7.03% (active) in [9] and -14% (active) in experiment [10].

`O=S1(=O)N(Cc2ccccc2)[C@@H](Cc2ccccc2)[C@H](O)[C@H](O)[C@H](Cc2ccccc2)N1Cc1ccccc1`: the growth in [1] is -7.2% (active); in experiment [2], 7.06% (active); in experiment [3], 41.1%; in experiment [4] it was 15.4%; in [5] it was 6.58% (active); in experiment [6], 10.3%. The growth in experiment [7] was -22% (active); in [8], 19.7%; in experiment [9], -7.86% (active); in experiment [10], 7.87% (active).

Consider `COc1ccc(-c2cn[nH]c2-c2ccc(OC)c(O)c2)cc1`, for which the growth in experiment [1] is 77.5%; in [2], 88.4%; in [3], 99.1%; in experiment [4], 90.2%; in experiment [5], 86.8%; in experiment [6], 77.2%. Besides, the growth in experiment [7] was 81.1%; in [8], 75.9%; in experiment [9], 49.2%; in experiment [10], 73.6%.

On to `O=C(Nc1ccc(C23CC4CC(CC(c5ccccc5)(C4)C2)C3)cc1)c1cccs1`, for which the growth was 41.1% in experiment [1]; 57.5% in experiment [2]; 100% in experiment [3]; 58% in [4]; 99.3% in experiment [5]; 92.8% in experiment [6]. Also, the growth is 71.1% in experiment [7], 92.7% in experiment [8], 58% in experiment [9] and 49.2% in experiment [10].

On to `COC(=O)C1(C)COP(=O)(Nc2ccc(OC)cc2)OC1` (stereo not given), for which the growth in experiment [1] was 97.7%; in [2] it was 101%; in [3], 108%; in [4] it was 108%; in [5], 108%; in experiment [6] it was 108%. Besides, the growth in experiment [7] was 107%; in experiment [8] it was 106%; in [9] it was 99.5%; in experiment [10], 93.1%.

As for `COc1nc2c(c(=O)n1C)N=C1c3ccccc3C(=O)C1C(c1ccccc1)N2` (stereo not given), the growth is 92% in experiment [1]; 100% in [2]; 97.1% in experiment [3]; 92.8% in [4]; 91.4% in experiment [5]; 110% in [6]. In addition, the growth in [7] was 74.9%; in experiment [8] it was 105%; in [9], 73.3%; in experiment [10] it was 85.2%.

Turning to `CCOc1cc2c(cc1OCC)C(c1cc(C)c(O)c(C)c1)NCC2` (stereo not given), the growth in experiment [1] is 77.5%; in experiment [2], 92.2%; in experiment [3], 97.6%; in experiment [4] it was 95.9%; in [5] it was 101%; in experiment [6], 101%. The growth in experiment [7] was 101%; in experiment [8], 107%; in [9], 84.4%; in experiment [10] it was 91.6%.

In the case of `CCOC(=O)c1cnc2ccc(Cl)cc2c1NCCCN(C)C`, the growth in experiment [1] is -3.54% (active); in [2], -3.54% (active); in [3], 53.8%; in experiment [4], -12.1% (active); in experiment [5], 14.5%; in [6], -16.2% (active). Moreover, the growth in [7] is 18.8%; in [8], 33%; in experiment [9] it was 7.93% (active); in [10], 14.6%.
